Reference: PubChem BioAssay (EPA / NIEHS)
Inconclusive results are not listed. Active and inactive are the calls of the source. The calls were made as follows, unless noted: active = hit-call score of the fitted dose curve at least 0.9, where 1 is the maximum; inactive = score below 0.9.

Experiments:
[1] = ATG_TAL_CIS: Attagene CIS-FACTORIAL HepG2 Assay for human TAL Basal Promoter (AID 2282966); settings: HepG2 Attagene cis-factorial TAL promoter reporter; actives raise or lower the signal;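 also: background control endpoint measuring basal TAL promoter reporter mRNA not a specific factor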
Outline: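 In this cell-based multiplex, HepG2 liver cells bearing cis-promoter reporter constructs are dosed for 24 hours. Total RNA is reverse-transcribed and amplified, labelled fragments are sized by capillary electrophoresis, and signal changes are fitted bidirectionally versus DMSO.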

[2] = ATG_TGFb_CIS: Attagene CIS-FACTORIAL HepG2 Assay for human Transforming Growth Factor (TGF) (AID 2282967); settings: HepG2 Attagene CIS TGFb reporter, mRNA transcription; actives raise or lower the signal
Outline: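 Endogenous TGFB1-linked transcription factor activity read as reporter mRNA via RT-PCR and capillary electrophoresis, 24 h after dosing transiently transfected HepG2 cells. Gain or loss of signal fitted relative to DMSO.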

[3] = ATG_VDRE_CIS: Attagene CIS-FACTORIAL HepG2 Assay for human Vitamin D Receptor Element (VDRE) (AID 2282968); settings: HepG2 VDRE cis-reporter transcription, actives raise or lower the signal
Outline: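 In transiently transfected HepG2 liver cells, gain or loss of reporter mRNA after 24 h exposure is scored relative to DMSO, using fluorescence detection by capillary electrophoresis of RT-PCR products.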

[4] = target: Estrogen receptor (Homo sapiens) (UniProt P03372); test: ATG_ERa_TRANS: Attagene TRANS-FACTORIAL HepG2 Assay for human Estrogen Receptor alpha (ERa) (AID 2282970; active = hit-call score of the fitted dose curve at least 0.9, where 1 is the maximum); settings: HepG2 Attagene TRANS ERa GAL4 reporter, mRNA
Outline: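 After 24 h of compound treatment, RNA from HepG2 cells bearing transfected GAL4-UAS reporter constructs is converted to cDNA, amplified and fluorescently labelled. Capillary electrophoresis resolves the ERa-linked reporter; DMSO serves as negative control.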

[5] = target: X-box-binding protein 1 (Homo sapiens) (UniProt P17861); test: ATG_Xbp1_CIS: Attagene CIS-FACTORIAL HepG2 Assay for human X-box Binding Protein 1 (XBP1) (AID 2282972); settings: HepG2 XBP1 cis-element reporter, Attagene multiplex; actives raise or lower the signal
Outline: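 HepG2, transient MRTU transfection (cis-promoter driven), 24 h compound exposure. Total RNA → oligo(dT) RT → PCR → 6-FAM labeling → HpaI cut → CE. Bidirectional fit vs DMSO.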

[6] = ATG_GAL4_TRANS: Attagene TRANS-FACTORIAL HepG2 Assay for GAL4 (Internal Marker) (AID 2282976; active = hit-call score of the fitted dose curve at least 0.9, where 1 is the maximum); settings: HepG2 Attagene TRANS GAL4 internal marker reporter
Outline: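 RT-PCR/capillary electrophoresis readout of reporter mRNA. HepG2, transient MRTU transfection (GAL4-UAS reporters), 24 h compound exposure. Background-control endpoint, positive direction vs DMSO baseline.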

[7] = target: Glucocorticoid receptor (Homo sapiens) (UniProt P04150); test: ATG_GR_TRANS: Attagene TRANS-FACTORIAL HepG2 Assay for human Glucocorticoid Receptor (GR) (AID 2282978; active = hit-call score of the fitted dose curve at least 0.9, where 1 is the maximum;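 also: activators score as hits since higher reporter transcript over DMSO is fitted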); settings: HepG2 Attagene TRANS GR reporter, mRNA transcription
Outline: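 In this trans-factorial format, exogenous NR-GAL4 chimeric proteins in transfected HepG2 cells regulate GAL4-UAS reporter transcription. After 24 h treatment, reporter mRNA induction relative to DMSO is read by RT-PCR and capillary electrophoresis.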

[8] = target: Bile acid receptor (Homo sapiens) (UniProt Q96RI1); test: ATG_FXR_TRANS: Attagene TRANS-FACTORIAL HepG2 Assay for Farnesoid X Receptor (FXR) (AID 2282979; active = hit-call score of the fitted dose curve at least 0.9, where 1 is the maximum;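 also: hits raise reporter mRNA above DMSO so AC50 marks FXR activation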); settings: HepG2 Attagene TRANS FXR-GAL4 reporter transcription
Outline: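 Read-out: fluorescent reporter transcripts quantified by capillary electrophoresis after RT-PCR of total RNA. Source cells were HepG2 transiently carrying chimeric NR-GAL4 plus GAL4-UAS reporter units, dosed 24 h. Activity fitted upward relative to DMSO baseline.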

[9] = target: Hepatocyte nuclear factor 4-alpha (Homo sapiens) (UniProt P41235); test: ATG_HNF4a_TRANS: Attagene TRANS-FACTORIAL HepG2 Assay for human Hepatocyte Nuclear Factor 4 alpha (HNF4a) (AID 2282982; active = hit-call score of the fitted dose curve at least 0.9, where 1 is the maximum); settings: HepG2 HNF4a transactivation reporter, mRNA readout
Outline: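 Transfected HepG2 reporter cells are dosed for 24 h; reporter RNA is reverse-transcribed, amplified, fluorescently labelled and HpaI-digested before CE sizing. Positive-direction fit against DMSO.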

[10] = ATG_M_06_TRANS: Attagene TRANS-FACTORIAL HepG2 Assay for M06 Transcription Factor (Internal Marker) (AID 2282983; active = hit-call score of the fitted dose curve at least 0.9, where 1 is the maximum;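 also: reporter transcript level by RT-PCR then capillary electrophoresis fluorescence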); settings: HepG2 Attagene TRANS M06 internal marker reporter
Outline: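 After a 24 h chemical treatment of transfected HepG2, RNA underwent DNase I treatment, reverse transcription and reporter-specific PCR; labelled, HpaI-digested products were sized by capillary electrophoresis. Signal increase relative to DMSO defined activity.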

[11] = target: Nuclear receptor subfamily 4 group A member 2 (Homo sapiens) (UniProt P43354); test: ATG_NURR1_TRANS: Attagene TRANS-FACTORIAL HepG2 Assay for human Nuclear Receptor Related Protein 1 (NURR1) (AID 2282985; active = hit-call score of the fitted dose curve at least 0.9, where 1 is the maximum); settings: HepG2 Attagene TRANS reporter, mRNA readout
Outline: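 Cells: HepG2, transiently transfected. Exposure: 24 h. Detection: fluorescence of labelled RT-PCR products separated by capillary electrophoresis; upward fit versus DMSO.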

[12] = target: Transcriptional activator Myb (Homo sapiens) (UniProt P10242); test: ATG_Myb_CIS: Attagene CIS-FACTORIAL HepG2 Assay for human Myeloblastosis (Myb) Proto-Oncogene Transcription Factor (AID 2282986); settings: HepG2 Attagene CIS-FACTORIAL Myb reporter transcription; actives raise or lower the signal
Outline: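 Steps: transfect HepG2 with cis-regulated reporter units; dose with chemical for 24 h; isolate RNA, reverse-transcribe, PCR-amplify and FAM-label reporter sequences; digest with HpaI; resolve by capillary electrophoresis. Activity fitted in both directions relative to DMSO.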

[13] = target: Nuclear respiratory factor 1 (Homo sapiens) (UniProt Q16656); test: ATG_NRF1_CIS: Attagene CIS-FACTORIAL HepG2 Assay for human Nuclear Respiratory Factor 1 (NRF1) Orphan Gene (AID 2282987); settings: HepG2 NRF1 cis-element reporter, Attagene multiplex; actives raise or lower the signal
Outline: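 Fluorescence intensity of labelled reporter cDNA fragments, resolved by capillary electrophoresis, served as readout for NRF1 cis-element activity. Transiently transfected HepG2 cells were dosed for 24 hours; activity in either direction was fitted against DMSO negative control.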

[14] = target: Estrogen-related receptor gamma (Homo sapiens) (UniProt P62508); test: ATG_ERRg_TRANS: Attagene TRANS-FACTORIAL HepG2 Assay for human Estrogen-Related Receptor gamma (ERRg) (AID 2282977; active = hit-call score of the fitted dose curve at least 0.9, where 1 is the maximum;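 also: hits increase reporter signal over DMSO so potencies reflect activators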); settings: HepG2 Attagene TRANS reporter, ERRg transactivation
Outline: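 Transient HepG2 transfectants, 24 h compound exposure, GAL4-UAS reporter mRNA by RT-PCR/6-FAM labelling/capillary electrophoresis; positive direction vs DMSO.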

[15] = ATG_M_19_TRANS: Attagene TRANS-FACTORIAL HepG2 Assay for M19 Transcription Factor (Internal Marker) (AID 2282974; active = hit-call score of the fitted dose curve at least 0.9, where 1 is the maximum); settings: HepG2 Attagene TRANS-FACTORIAL M19 internal marker reporter
Outline: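 Cells: human HepG2, transiently transfected with multiplexed reporter transcription units. Exposure: 24 h. Detection: RT-PCR of reporter mRNA with capillary electrophoresis. Analysis: gain-of-signal vs DMSO.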

[16] = ATG_M_32_TRANS: Attagene TRANS-FACTORIAL HepG2 Assay for M32 Transcription Factor (Internal Marker) (AID 2282984; active = hit-call score of the fitted dose curve at least 0.9, where 1 is the maximum;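 also: transcript level of a background control reporter unit measured by RT-PCR and capillary electrophoresis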); settings: HepG2 Attagene TRANS M32 internal marker reporter
Outline: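 Using transiently transfected HepG2 cells exposed to test chemicals for 24 h, reporter transcripts are converted to labelled cDNA fragments and quantified by capillary electrophoresis. DMSO defines the activity baseline.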

[17] = target: Steroid hormone receptor ERR1 (Homo sapiens) (UniProt P11474); test: ATG_ERRa_TRANS: Attagene TRANS-FACTORIAL HepG2 Assay for human Estrogen-Related Receptor alpha (ERRa) (AID 2282971; active = hit-call score of the fitted dose curve at least 0.9, where 1 is the maximum); settings: HepG2 Attagene TRANS reporter, ERRa transactivation
Outline: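 Transfected HepG2, 24 h dosing, ERRa-Gal4 chimera driving GAL4-UAS reporter. Readout: reporter mRNA via RT-PCR plus capillary electrophoresis (fluorescence). Positive direction vs DMSO control.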

[18] = target: Oxysterols receptor LXR-beta (Homo sapiens) (UniProt P55055); test: ATG_LXRb_TRANS: Attagene TRANS-FACTORIAL HepG2 Assay for human Liver X Receptor beta (LXRb) (AID 2282981; active = hit-call score of the fitted dose curve at least 0.9, where 1 is the maximum); settings: HepG2 Attagene TRANS GAL4-LXRb reporter, mRNA
Outline: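 Cells: HepG2, transiently transfected with GAL4-UAS reporter units plus LXRb-Gal4 fusion. Treatment: 24 h. Detection: reporter mRNA by RT-PCR, 6-FAM labelling, HpaI digestion, capillary electrophoresis.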

Measured: AC50

Chain of Estrogen-related receptor gamma (Homo sapiens) (P62508 whole entry, looked up, the tested form may be a part): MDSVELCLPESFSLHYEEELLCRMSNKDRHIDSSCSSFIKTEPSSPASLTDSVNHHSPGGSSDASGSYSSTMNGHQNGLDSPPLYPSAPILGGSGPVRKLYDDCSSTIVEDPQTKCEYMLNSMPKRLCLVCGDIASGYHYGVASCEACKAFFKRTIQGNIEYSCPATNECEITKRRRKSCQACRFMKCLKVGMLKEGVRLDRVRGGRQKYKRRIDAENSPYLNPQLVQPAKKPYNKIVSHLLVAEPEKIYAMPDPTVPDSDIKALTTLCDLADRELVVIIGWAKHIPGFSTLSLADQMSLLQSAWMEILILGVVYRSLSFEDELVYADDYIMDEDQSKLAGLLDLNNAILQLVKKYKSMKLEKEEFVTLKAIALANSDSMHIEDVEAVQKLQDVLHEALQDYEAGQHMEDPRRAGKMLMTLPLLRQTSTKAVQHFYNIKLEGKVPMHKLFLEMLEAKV
Chain of Transcriptional activator Myb (Homo sapiens) (P10242 whole entry, looked up): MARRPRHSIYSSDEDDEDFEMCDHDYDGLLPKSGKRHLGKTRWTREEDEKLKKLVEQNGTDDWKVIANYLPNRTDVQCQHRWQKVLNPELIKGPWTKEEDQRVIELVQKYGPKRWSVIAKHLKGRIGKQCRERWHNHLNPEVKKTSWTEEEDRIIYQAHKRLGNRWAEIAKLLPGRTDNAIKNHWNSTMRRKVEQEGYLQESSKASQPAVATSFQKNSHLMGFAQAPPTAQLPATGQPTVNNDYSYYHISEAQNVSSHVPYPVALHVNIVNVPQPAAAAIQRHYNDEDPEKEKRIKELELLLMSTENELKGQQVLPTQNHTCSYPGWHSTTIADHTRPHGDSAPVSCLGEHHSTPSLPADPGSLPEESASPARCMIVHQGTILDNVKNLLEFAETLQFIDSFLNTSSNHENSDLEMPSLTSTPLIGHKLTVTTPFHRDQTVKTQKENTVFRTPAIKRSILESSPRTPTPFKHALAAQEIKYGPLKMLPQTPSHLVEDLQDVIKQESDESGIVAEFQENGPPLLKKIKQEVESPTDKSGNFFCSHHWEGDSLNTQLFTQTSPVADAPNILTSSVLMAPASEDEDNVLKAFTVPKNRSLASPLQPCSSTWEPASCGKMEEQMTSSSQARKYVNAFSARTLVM
Chain of Nuclear respiratory factor 1 (Homo sapiens) (Q16656 whole entry, looked up, the tested form may be a part): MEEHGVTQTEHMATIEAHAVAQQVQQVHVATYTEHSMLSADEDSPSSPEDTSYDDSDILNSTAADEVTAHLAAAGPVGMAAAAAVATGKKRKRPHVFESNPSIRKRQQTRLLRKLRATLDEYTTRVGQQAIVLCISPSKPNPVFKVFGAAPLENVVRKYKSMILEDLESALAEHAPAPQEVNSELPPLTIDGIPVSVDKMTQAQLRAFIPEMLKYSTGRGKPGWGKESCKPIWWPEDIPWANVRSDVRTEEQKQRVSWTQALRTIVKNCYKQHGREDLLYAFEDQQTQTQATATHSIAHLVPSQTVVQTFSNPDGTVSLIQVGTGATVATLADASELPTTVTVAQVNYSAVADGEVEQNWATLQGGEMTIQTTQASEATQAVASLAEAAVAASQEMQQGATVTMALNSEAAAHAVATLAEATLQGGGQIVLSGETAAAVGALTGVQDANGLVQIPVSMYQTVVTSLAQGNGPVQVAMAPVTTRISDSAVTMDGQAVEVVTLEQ
Chain of Estrogen receptor (Homo sapiens) (P03372 whole entry, looked up, the tested form may be a part): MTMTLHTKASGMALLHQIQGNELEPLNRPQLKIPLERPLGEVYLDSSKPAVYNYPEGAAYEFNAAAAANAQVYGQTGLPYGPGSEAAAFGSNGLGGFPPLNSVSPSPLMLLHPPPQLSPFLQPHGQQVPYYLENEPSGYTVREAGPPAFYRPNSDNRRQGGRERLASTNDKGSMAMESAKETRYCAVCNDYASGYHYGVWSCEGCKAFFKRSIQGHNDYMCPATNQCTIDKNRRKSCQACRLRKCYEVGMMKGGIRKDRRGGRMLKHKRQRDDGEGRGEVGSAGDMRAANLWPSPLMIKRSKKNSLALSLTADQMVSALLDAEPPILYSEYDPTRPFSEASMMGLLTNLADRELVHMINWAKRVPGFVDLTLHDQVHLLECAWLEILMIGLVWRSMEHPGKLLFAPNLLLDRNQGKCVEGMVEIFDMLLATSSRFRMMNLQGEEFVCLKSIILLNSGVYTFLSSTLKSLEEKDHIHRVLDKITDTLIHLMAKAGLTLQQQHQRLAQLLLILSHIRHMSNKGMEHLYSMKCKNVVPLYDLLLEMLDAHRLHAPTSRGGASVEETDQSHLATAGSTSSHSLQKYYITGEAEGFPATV
Chain of Hepatocyte nuclear factor 4-alpha (Homo sapiens) (P41235 whole entry, looked up): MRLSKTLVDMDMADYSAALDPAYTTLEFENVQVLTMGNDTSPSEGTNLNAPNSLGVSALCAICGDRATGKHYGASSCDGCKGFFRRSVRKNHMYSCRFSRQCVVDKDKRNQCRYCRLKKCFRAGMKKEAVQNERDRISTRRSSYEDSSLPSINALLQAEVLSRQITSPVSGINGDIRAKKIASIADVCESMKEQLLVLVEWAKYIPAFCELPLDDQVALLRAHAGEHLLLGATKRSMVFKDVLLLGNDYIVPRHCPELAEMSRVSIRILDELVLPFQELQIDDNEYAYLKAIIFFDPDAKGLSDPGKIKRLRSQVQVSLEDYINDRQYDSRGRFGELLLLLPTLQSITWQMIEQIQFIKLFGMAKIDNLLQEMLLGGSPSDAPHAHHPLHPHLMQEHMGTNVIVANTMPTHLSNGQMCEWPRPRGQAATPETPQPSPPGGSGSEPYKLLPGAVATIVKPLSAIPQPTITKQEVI
Chain of Glucocorticoid receptor (Homo sapiens) (P04150 whole entry, looked up, the tested form may be a part): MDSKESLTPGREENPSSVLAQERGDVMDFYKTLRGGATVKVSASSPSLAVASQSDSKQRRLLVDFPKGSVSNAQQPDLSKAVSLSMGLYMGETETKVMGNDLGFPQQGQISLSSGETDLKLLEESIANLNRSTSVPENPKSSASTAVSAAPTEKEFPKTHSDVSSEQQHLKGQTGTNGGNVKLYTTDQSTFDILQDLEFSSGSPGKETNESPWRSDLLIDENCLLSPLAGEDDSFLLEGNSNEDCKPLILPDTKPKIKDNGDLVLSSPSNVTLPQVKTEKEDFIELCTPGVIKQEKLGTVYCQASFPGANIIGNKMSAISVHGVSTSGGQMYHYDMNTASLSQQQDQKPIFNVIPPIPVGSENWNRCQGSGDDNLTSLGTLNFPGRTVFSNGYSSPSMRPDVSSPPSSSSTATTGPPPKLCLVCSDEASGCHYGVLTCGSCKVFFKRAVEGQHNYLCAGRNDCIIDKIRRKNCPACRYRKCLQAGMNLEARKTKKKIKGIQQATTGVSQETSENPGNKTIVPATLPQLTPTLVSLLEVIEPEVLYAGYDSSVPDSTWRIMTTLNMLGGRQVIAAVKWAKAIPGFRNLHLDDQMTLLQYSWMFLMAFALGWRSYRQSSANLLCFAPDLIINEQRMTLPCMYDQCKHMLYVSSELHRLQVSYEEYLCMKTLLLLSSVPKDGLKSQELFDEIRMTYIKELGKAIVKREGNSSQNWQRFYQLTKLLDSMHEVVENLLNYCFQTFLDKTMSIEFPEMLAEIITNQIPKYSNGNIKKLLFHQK
Chain of Bile acid receptor (Homo sapiens) (Q96RI1 whole entry, looked up, the tested form may be a part): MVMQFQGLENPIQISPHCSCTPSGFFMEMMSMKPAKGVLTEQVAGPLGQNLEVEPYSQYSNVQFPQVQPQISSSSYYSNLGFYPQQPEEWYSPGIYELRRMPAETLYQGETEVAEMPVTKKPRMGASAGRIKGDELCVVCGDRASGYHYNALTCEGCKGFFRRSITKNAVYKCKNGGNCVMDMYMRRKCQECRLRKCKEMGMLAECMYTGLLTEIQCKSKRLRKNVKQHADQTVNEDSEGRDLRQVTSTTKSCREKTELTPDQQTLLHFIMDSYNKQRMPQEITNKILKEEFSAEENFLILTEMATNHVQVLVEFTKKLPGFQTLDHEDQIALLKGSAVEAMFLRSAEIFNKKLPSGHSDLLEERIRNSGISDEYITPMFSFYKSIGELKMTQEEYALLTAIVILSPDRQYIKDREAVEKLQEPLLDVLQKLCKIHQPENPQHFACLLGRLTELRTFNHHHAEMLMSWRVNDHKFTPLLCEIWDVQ
Chain of Nuclear receptor subfamily 4 group A member 2 (Homo sapiens) (P43354 whole entry, looked up): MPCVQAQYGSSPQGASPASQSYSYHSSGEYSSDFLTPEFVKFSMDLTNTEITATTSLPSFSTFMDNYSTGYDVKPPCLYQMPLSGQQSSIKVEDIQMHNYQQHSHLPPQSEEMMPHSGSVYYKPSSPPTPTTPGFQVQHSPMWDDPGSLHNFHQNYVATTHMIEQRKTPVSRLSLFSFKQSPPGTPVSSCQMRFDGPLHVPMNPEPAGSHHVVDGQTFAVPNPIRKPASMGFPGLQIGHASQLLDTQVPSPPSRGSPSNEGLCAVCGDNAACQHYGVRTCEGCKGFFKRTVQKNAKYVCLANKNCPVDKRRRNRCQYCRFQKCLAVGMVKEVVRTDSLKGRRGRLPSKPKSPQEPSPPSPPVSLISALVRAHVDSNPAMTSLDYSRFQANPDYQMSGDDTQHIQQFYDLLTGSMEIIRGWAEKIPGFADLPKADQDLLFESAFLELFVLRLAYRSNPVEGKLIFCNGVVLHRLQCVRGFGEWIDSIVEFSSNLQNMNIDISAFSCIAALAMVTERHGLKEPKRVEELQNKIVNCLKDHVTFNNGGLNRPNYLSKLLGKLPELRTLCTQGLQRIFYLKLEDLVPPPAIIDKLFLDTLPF
Chain of X-box-binding protein 1 (Homo sapiens) (P17861 whole entry, looked up): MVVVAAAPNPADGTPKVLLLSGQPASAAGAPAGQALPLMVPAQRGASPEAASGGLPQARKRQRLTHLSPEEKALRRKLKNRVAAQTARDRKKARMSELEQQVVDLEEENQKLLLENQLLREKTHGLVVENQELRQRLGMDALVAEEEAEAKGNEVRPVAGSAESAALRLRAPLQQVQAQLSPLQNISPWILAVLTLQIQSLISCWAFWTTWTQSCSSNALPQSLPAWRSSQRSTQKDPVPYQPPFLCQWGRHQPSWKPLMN

CC(C)OC(=O)C(C)(C)Oc1ccc(C(=O)c2ccc(Cl)cc2)cc1
active: [3] 27.6 µM | [4] 27.1 µM | [5] 54.4 µM | [8] 26.8 µM | [11] 26.9 µM
not listed: [14] | [15] | [16] | [17] | [18]
inactive: all other assays above

Cc1ccc(C(C)(C)C)c(O)c1
active: [3] 151 µM | [4] 6.64 µM | [5] 139 µM
inactive: [1] | [2] | [14] | [8] | [10] | [12] | [13]

CCCCOC(=O)CCCCC(=O)OCCCC
active: [7] 155 µM
not listed: [4] | [6] | [8] | [16] | [17] | [18]
inactive: all other assays above

Oc1ccc(O)cc1
active: [4] 59.9 µM | [5] 114 µM
inactive: [1] | [2] | [3] | [9] | [10] | [16] | [11] | [12] | [13]

CN(C)C(=O)NC1(c2ccccc2)CCN(CC[C@@]2(c3ccc(F)c(F)c3)CN(C(=O)c3ccccc3)CCO2)CC1
inactive: [1] | [2] | [5] | [15] | [7] | [8] | [12] | [13]
active: [3] 4.16 µM

Cc1cc(SC2=C(O)C[C@@](CCc3ccc(N)cc3)(C(C)C)OC2=O)c(C(C)(C)C)cc1CO
active: [3] 5.63 µM
not listed: [4] | [6] | [7] | [8] | [9] | [10] | [11]
inactive: all other assays above
